# An excerpt weighted towards active compounds, which were near 1.7% of everything screened.
# E-sel TNF inh: E-selectin induction blockers in HUVEC – imaging, immunofluorescence, high content, primary screen; inhibition, % at 2 µM; 120,000 tested, 0.71% active; HUVEC TNFa-induced E-selectin immunofluorescence; AID 1246, 2008;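 active = inhibition above the batch mean plus 3 SD, and confirmed as a hit on visual image review, cut at about 43% in these data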;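 note: 0% = TNF-stimulated DMSO wells and 100% = unstimulated control wells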
# NFkB transloc inh: inhibitors of IL-1B driven NFkB p65 nuclear import, primary screen, imaging, HUVEC, IL-1B stimulus, high-content imaging; HUVEC IL-1B NFkB p65 nuclear translocation imaging; inhibition, % at 2 µM; 94,000 tested, 0.43% active;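 active = inhibition above about 30% together with a positive call from visual inspection of the well image, limit read from the data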;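 note: nuclear over cytoplasmic p65 intensity ratio measured by imaging; 0% = IL-1B stimulated DMSO wells and 100% = unstimulated DMSO wells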
# HUVEC tox IL1B: cytotoxicity in IL-1B stimulated HUVEC, primary screen, cytotoxicity control for IL-1B NFkB translocation project, imaging, Hoechst nuclear count, IL-1B stimulus; HUVEC cell count loss; 94,000 tested, 0.41% active; AID 845, 2007; cell count reduction, % at 2 µM;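 active = cell count reduction more than 3 SD above the screen-wide mean, cut at about 70% in these data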;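 note: normalized per plate to untreated control cells as the no-loss baseline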
# TNFa cytotox: cytotoxicity in TNFa-stimulated HUVEC, primary screen, cytotoxicity control for VCAM1 expression modulator project, imaging, Hoechst nuclei count. cell count reduction, % at 2 µM. HUVEC TNFalpha-stimulated, Hoechst cell count. 93,000 tested, 0.17% active;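 active = cell count reduction exceeding the screen mean by over 5 SD, scaled to untreated wells per plate, cut at about 78% in these data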;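 note: cells counted after 24 h of TNF alpha exposure following the 1 h pretreatment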
# NFkB transloc pot: enhancers of NFkB p65 translocation in HUVEC – imaging, IL-1B stimulus, high-content imaging, primary screen | HUVEC IL-1B NFkB p65 nuclear translocation imaging | activation, % at 2 µM | 94,000 tested, 0.3% active | AID 819, 2007;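 active = activation above 40%, about the mean plus 3 SD, also judged a hit on visual image review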;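 note: percent activation is computed from the nuclear over cytoplasmic p65 intensity ratio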
# VCAM1 TNFa inh: inhibitors of TNFa-induced VCAM1 expression, primary screen, imaging, HUVEC, TNFa stimulus, immunofluorescence; HUVEC TNFa-induced VCAM-1 immunofluorescence, high-content imaging; inhibition, % at 2 µM; 95,000 tested, 0.48% active; AID 802, 2007;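 active = inhibition above the batch mean plus 3 SD, with images confirmed as a hit by eye, cut at about 37% in these data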;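 note: 0% = TNF-stimulated DMSO wells and 100% = unstimulated control wells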
# * marks the source's active call; other numbers are inactive results; · = no result shown.
SMILES,E-sel TNF inh,NFkB transloc inh,HUVEC tox IL1B,TNFa cytotox,NFkB transloc pot,VCAM1 TNFa inh
CCc1ccc(N2CC(C(=O)Nc3cccnc3)CC2=O)cc1 (stereo not drawn),63*,-4,-87,-9,5,3
Cc1cccc(C(=O)N[C@H](C(=O)Nc2ccc(C)c(S(=O)(=O)N(C)C)c2)C(C)C)c1,-1,·,·,·,·,·
Fc1ccc(-c2n[nH]c(=S)n2/N=C/c2c[nH]c3ccccc23)cc1,61*,·,·,·,·,·
COC(=O)CN(c1cccc(F)c1)S(C)(=O)=O,1,-71,0,-14,71*,-6
CCOC(=O)c1cccc(NC(=O)CSc2nnc(-c3ccoc3C)n2CCOC)c1,100*,0,17,91*,0,50
CC(C)C(=O)NC(=S)Nc1ccc(S(=O)(=O)N2CCN(C)CC2)cc1,-39,·,·,·,·,·
CC(C)(C)C(=O)/C(=C\c1ccc([N+](=O)[O-])cc1)n1cncn1,66*,69*,48,-14,-69,13
Cc1ccc(CNC(=O)C(Cc2ccccc2)NS(=O)(=O)c2ccc(Br)s2)cc1 (stereo not drawn),-3,·,·,·,·,·
O=[N+]([O-])c1ccc(O)c(/C=N/Nc2ccc(Cl)nn2)c1,100*,-23,-55,15,23,63*
CCCCCCC(=O)N(O)C1CC(=O)N(c2ccc(Br)cc2)C1=O (stereo not drawn),3,-48,12,-31,48*,10
CC(C)(C)c1ccc(COc2ccsc2C(=O)O)cc1,21,·,·,·,·,·
CCOC(=O)C(C)(C)N(Cc1ccc(Cl)cc1)S(=O)(=O)c1ccc(Cl)c([N+](=O)[O-])c1,0,·,·,·,·,·
CCOC(=O)c1[nH]c(C)c(C(=O)c2cc(F)ccc2F)c1C,-9,12,4,31,-12,83*
CCOC(=O)c1sc2nc(COC(=O)c3c(F)cccc3F)[nH]c(=O)c2c1C,13,·,·,·,·,·
COc1cccc(N2CC(=O)N(NC(=O)CSc3nc(C)cc(C)c3C#N)CC2=O)c1,3,·,·,·,·,·
CC1=C(C(N)=O)C(c2ccccn2)n2nc(-c3ccccc3Cl)nc2N1 (stereo not drawn),·,36*,-6,2,-35,0
O=C(c1ccc2c(c1)OCCO2)N1CCN(c2ccc([N+](=O)[O-])cc2)CC1,-11,·,·,·,·,·
O=C(Cn1ncc(Cl)c(Cl)c1=O)N1CCc2ccccc21,100*,·,·,·,·,·
O=C(O)Cc1ccc(NC(=O)C2CC=CCC2C(=O)O)cc1 (stereo not drawn),10,0,3,57,0,55*
COc1ccc(NC(=O)N(CCCN2CCOCC2)Cc2cccnc2)c(OC)c1,61*,17,10,-1,-17,14
COc1ccccc1Cc1nc(-c2ccncc2)no1,77*,·,·,·,·,·
CCC(C)(C)n1nnnc1C(c1ccc(OC)c(OC)c1)N1CCN(c2cccc(OC)c2)CC1 (stereo not drawn),19,-1,4,-22,1,10
C=C(C)c1cccc(C(C)(C)NC(=O)Nc2ncccn2)c1,-52,0,-13,95*,0,99*
COc1cccc(NC(=S)NN=C2CCCCCC2)c1,6,·,·,·,·,·
CN(C/C(O)=C(\C#N)c1ccccc1)C1CCCCC1,-1,-126,-2,-3,126*,7
SMILES,E-sel TNF inh,NFkB transloc inh,HUVEC tox IL1B,TNFa cytotox,NFkB transloc pot,VCAM1 TNFa inh
O=C(Cc1ccc(Cl)cc1)c1c[nH]c(C(=O)NCCCn2ccnc2)c1,-40,·,·,·,·,·
COC(=O)C1C(=O)C2=C(CC1C)NC(=O)CC2c1cccc(C)c1 (stereo not drawn),9,-10,90*,87*,10,77*
CCOC(=O)c1cnc(-n2nc(C)cc2C)nc1NCCO,2,7,-3,-4,-7,5
O=c1c2ccccc2nc(/C=C/c2ccc([N+](=O)[O-])o2)n1CCCO,-64,15,-9,10,-15,58*
COc1ccc(CC(=O)NCc2n[nH]c(=S)n2-c2cccc(Cl)c2)cc1,-18,·,·,·,·,·
COc1ccccc1CC(=O)Nc1ccc(-c2noc(COc3ccc(Br)cc3)n2)cc1,8,-50,-8,-13,50*,8
COc1ccc(C2CC(=O)c3c(C)nc(N4CCN(c5ccccc5)CC4)nc3C2)cc1 (stereo not drawn),13,-15,16,3,15,5
c1ccc2c(-c3cc(C4CCNCC4)[nH]n3)cccc2c1,-29,·,·,·,·,·
Cc1ccccc1CS(=O)(=O)c1nnc([C@H](Cc2ccccc2)NC(=O)OC(C)(C)C)o1,19,5,-3,9,-5,75*
O=C(c1ccncc1)c1ccc(Br)cc1,-23,-14,-64,-11,14,8
CCNC(=O)NCc1c(C)c(C)n(Cc2ccccc2)c1-n1cccc1,-35,·,·,·,·,·
COc1cccc(Nc2nc(=O)[nH]nc2C)c1,-10,18,83*,-14,-18,-30
CCc1c(C(=O)N2CCOCC2)csc1C,-3,98*,91*,-1,-98,7
COC(=O)c1c(-c2ccccc2)csc1NC(=O)CSc1ncnc2sc(C)c(C)c12,-41,-12,89*,-31,12,-5
Cn1c(=O)c2c(nc(SCC(=O)c3ccccc3F)n2C)n(C)c1=O,-10,·,·,·,·,·
C=CCSc1nc2ccccc2n1C(=O)/C=C/c1cc(OC)c(OC)c(OC)c1,66*,14,-2,10,-14,92*
Cn1c(C(=O)NCCN2CCOCC2)cc2sccc21,·,8,0,88*,-8,64
COc1ccc(CCNC(=O)c2nnc(Cc3ccc(Cl)cc3)o2)cc1OC,·,3,7,-15,-3,16
COc1ccc(OCCC(=O)N2CCCCC2)cc1,-15,88*,87*,7,-88,3
CNC(=O)C1CCC(=O)N1Cc1ccccc1Cl (stereo not drawn),2,-4,7,-4,4,2
CC(Nc1ccccc1)c1cc(Cl)ccc1O (stereo not drawn),-6,91*,89*,0,-91,5
CC(C)NC(=O)c1cc2nc(-c3ccco3)cc(C(F)(F)F)n2n1,0,-18,-16,-27,18,1
COc1ccc(C(=O)OCC2CC(c3ccccc3)N(C)O2)cc1 (stereo not drawn),21,47*,-24,7,-47,10
Cc1ccc2[nH]c(=O)c(CN(Cc3nnnn3C3CCCC3)C3CCCCC3)cc2c1,4,-12,-71,-40,12,22
COC(=O)c1ccc(NS(=O)(=O)c2ccccc2)o1,-40,·,·,·,·,·
Cc1ccc(C(=O)c2ccccc2C(=O)OCC(=O)NCC2CCCO2)cc1 (stereo not drawn),22,·,·,·,·,·
CCCOc1ccc(C(=O)NCC(C)(C)N2CCOCC2)cc1,-22,·,·,·,·,·
CCC(C)NS(=O)(=O)c1ccc(OC)c(Cl)c1Cl (stereo not drawn),32,12,1,-1,-12,-1

# From PubChem
